Results on two compounds are retold here after PubChem BioAssay AID1720 (National Center for Advancing Translational Sciences (NCATS), 2009).

The other results are listed elsewhere or left out. Inconclusive results are not listed. Unmarked numbers belong to inactive results. The source made the active and inactive calls. No stated cut-off is given here; in the data, active means inhibition above about 40%; inconclusive means no clear call, values can overlap the other calls; inactive means below about 18%.

Chain of Microtubule-associated protein tau (Homo sapiens) (P10636 561-689 P618L limits assumed): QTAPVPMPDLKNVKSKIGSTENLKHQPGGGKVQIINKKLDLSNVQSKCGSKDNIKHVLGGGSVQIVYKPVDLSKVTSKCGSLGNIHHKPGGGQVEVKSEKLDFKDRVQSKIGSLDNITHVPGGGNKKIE

This assay concerns the target Microtubule-associated protein tau (Homo sapiens) (UniProt P10636). The assay is described as follows: Sedimentation Assay for Inhibitors of Tau Fibrillization. Particulars: recombinant tau K18 P301L (four-repeat tau fragment), sedimentation SDS-PAGE densitometry; at 100 µM; active compounds read high. From the text:
NIH Molecular Libraries Probe Production Network [MLPCN] NIH Chemical Genomics Center [NCGC] MLPCN Grant: X01 MH083262-01 Assay Provider: Carlo Ballatore, University of Pennsylvania NCGC Assay Overview: The microtubule-associated protein tau is an abundant protein in the axons of neurons that stabilizes microtubules. With its ability to modulate microtubule dynamics, tau contributes directly or indirectly, to key structural and regulatory cellular functions. Particularly important is the influence tau exerts on axonal transport, which allows signaling molecules, trophic factors and other essential cellular constituents to travel along the axons. […] The ability of compounds to block tau fibrillization was assessed using a sedimentation assay. Unlike tau monomers, tau fibrils readily sediment upon centrifugation. Samples from the tau ThT confirmation assay treated with 100 uM compound (AID 1558) were centrifuged and the amount of tau present in the supernatant and pellet was determined. […]
NCGC Assay Protocol Summary: Human K18 P301L tau (15 uM) in assay buffer (20 uM heparin, 12.5 uM Thioflavine T, 100 mM sodium acetate pH 7) was centrifuged at 186,000 x g for 30 min and the supernatant removed from the pellet. Pellets were resuspended in a volume equal to the supernatant and equal amounts of supernatants and pellet were analyzed by SDS-PAGE using a 12.5% acrylamide gel. […]
As a reminder, the inhibition is the share of the control response that was lost under treatment. Take `CC(=O)Nc1sc(C)c2cnn(-c3ccccc3)c(=O)c12`: the inhibition is 5%.

Take `CCN(CC)c1ccc2oc(=O)c(C)nc2c1`: the inhibition is 59% (active).
